Values without a mark were called inactive. Active and inactive are the calls of the source. Rule as the data show it, unless noted: active = inhibition above about 30%; inactive = the rest.

Test [1] has as its target Nuclear receptor coactivator 3 (Homo sapiens) (UniProt Q9Y6Q9). The experiment in a line: SRC3 coactivator transcriptional activity inhibitors, confirmation, cell-based, luminescence, quadruplicate (AID 588792;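 active = mean inhibition over 43.08%, the solvent-only control mean plus 3 SD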;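 also: 0% = DMSO treated cells and 100% = gossypol at 36 µM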). Particulars: HEK293 GAL4-SRC3 luciferase reporter, at 3.6 µM, hits give high values.
The subject of test [2] is transactivating tegument protein VP16 (Human herpesvirus 1), Gal4-VP16 luciferase reporter. The experiment in a line: VP16 transactivation inhibitors, counter-screen for SRC3 inhibitor project, cell-based, luminescence, high throughput (AID 588794). Particulars: mammalian cells, VP16-driven luciferase reporter luminescence; at 3.6 µM; hits give high values. On the technique in general: The purpose of a counterscreen is to sort out artefacts and off-target activity.

In test [3] the target is Nuclear receptor coactivator 1 (Homo sapiens) (UniProt Q15788). Put plainly: SRC1 coactivator transcriptional activity inhibitors, confirmation, cell-based, luminescence, quadruplicate (AID 588820;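 active = mean inhibition above 46.68%, the untreated control wells mean plus 3 SD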;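 also: 0% = DMSO wells and 100% = gossypol 36 µM treated wells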). Particulars: HEK293 GAL4-SRC1 luciferase reporter, at 3.6 µM, hits give high values. Background: In a reporter assay the amount or activity of a reporter protein is the signal.
Test [4] in a line: VP16 transactivation inhibitors, counter-screen for SRC1 inhibitor project, cell-based, luminescence, high throughput (AID 588824; in the data active = inhibition above about 25%). Particulars: cell-based VP16 transactivation luciferase luminescence; at 3.6 µM; hits give high values.

Chain of Nuclear receptor coactivator 1 (Homo sapiens) (Q15788 whole entry, looked up, the tested form may be a part): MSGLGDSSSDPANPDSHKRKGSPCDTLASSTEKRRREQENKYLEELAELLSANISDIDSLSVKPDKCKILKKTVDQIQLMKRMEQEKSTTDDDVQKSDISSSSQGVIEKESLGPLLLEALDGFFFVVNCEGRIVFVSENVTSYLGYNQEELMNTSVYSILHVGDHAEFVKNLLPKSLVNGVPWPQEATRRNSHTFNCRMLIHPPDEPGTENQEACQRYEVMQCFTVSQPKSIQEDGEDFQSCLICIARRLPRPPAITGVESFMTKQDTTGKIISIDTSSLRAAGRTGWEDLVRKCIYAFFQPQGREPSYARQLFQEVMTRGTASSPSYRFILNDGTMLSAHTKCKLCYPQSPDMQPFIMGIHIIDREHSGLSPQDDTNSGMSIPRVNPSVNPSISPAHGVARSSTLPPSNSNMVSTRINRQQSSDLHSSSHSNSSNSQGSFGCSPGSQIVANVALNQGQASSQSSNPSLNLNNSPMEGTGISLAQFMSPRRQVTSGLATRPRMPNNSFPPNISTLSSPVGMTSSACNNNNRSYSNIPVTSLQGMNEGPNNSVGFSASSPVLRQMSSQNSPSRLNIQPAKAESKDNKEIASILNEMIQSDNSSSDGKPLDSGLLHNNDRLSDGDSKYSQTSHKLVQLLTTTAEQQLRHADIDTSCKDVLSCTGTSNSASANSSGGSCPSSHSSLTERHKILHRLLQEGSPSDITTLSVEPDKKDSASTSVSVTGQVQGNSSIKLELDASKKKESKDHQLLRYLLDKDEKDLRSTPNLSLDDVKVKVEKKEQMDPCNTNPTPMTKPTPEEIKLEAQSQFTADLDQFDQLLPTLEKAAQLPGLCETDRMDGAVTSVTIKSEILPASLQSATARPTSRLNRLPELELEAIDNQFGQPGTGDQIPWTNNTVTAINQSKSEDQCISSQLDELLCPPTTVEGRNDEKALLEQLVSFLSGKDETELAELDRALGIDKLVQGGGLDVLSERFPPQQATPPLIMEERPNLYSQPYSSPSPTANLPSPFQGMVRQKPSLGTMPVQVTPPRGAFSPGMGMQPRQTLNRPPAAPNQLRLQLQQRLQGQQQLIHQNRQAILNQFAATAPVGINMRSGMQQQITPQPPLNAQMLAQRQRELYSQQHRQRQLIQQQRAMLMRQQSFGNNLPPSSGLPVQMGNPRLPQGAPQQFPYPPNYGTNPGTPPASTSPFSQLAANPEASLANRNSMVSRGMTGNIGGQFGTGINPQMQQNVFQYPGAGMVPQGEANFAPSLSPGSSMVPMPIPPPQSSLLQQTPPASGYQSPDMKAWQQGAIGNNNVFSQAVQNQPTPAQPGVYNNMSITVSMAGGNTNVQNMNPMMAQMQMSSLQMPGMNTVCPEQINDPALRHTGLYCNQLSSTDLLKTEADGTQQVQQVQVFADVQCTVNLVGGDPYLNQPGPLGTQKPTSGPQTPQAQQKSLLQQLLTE
Chain of Nuclear receptor coactivator 3 (Homo sapiens) (Q9Y6Q9 whole entry, looked up, the tested form may be a part): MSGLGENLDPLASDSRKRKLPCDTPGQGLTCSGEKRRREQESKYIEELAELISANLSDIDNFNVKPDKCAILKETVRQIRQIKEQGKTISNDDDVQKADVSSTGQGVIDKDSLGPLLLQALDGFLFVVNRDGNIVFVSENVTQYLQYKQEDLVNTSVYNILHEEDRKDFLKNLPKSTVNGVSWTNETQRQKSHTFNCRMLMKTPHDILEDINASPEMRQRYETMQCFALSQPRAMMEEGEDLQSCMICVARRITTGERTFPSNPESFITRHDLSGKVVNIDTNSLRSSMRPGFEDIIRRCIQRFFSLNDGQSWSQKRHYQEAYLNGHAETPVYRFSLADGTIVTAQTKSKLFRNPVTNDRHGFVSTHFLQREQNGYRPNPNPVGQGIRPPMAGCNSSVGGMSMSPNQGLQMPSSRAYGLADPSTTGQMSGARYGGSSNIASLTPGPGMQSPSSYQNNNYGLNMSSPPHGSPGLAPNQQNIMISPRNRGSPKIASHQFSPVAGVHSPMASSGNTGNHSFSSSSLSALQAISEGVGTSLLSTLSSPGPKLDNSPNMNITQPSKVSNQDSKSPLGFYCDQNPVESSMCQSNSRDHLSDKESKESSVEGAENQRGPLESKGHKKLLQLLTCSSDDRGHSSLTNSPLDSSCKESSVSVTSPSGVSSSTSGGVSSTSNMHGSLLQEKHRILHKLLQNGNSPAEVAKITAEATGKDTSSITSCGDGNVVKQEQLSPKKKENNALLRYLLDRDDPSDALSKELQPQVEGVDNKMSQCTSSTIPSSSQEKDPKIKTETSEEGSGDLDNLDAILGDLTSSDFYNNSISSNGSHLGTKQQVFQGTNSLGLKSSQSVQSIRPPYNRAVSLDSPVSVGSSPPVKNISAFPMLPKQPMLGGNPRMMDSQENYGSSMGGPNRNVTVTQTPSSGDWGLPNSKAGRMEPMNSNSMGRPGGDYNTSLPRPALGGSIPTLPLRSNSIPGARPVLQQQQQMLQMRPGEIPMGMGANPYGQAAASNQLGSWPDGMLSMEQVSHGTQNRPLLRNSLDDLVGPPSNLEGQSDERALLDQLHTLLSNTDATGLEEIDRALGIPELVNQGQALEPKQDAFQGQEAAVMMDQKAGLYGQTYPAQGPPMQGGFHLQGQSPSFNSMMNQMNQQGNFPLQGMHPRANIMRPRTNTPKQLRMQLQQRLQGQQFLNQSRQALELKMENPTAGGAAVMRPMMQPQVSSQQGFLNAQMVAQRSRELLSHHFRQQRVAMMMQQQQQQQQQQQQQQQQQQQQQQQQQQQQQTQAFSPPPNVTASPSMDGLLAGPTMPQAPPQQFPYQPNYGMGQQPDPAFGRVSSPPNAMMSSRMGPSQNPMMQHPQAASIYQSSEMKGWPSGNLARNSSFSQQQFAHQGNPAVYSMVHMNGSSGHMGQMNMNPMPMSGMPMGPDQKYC

The inhibition is the drop in the measured response relative to a control, in per cent. `O=C(Nc1ccc([N+](=O)[O-])cc1)Nc1ccc(OC(F)F)c(Cl)c1`: the inhibition in test [1] is 22.9%; in test [2] it was 32.5% (active); in test [3], 10.3%; in test [4] it was 39.7% (active).
For `COc1cccc(-c2ccc3ncnc(NCc4ccc5c(c4)OCO5)c3c2)c1`, in that order: 37.3%, 30.1% (active), 45.2% and 30% (active).
For `CCOC(=O)CC(=O)CSc1nccc(-c2cccnc2)n1`, in that order: 37.5%, 15.3%, 16.4% and 10.1%.
Take `Nc1nc(=O)n(C2OC(CO)C(O)C2O)cc1F` (stereo not given): the inhibition in test [1] was 13.6%; in test [2], 31.5% (active); in test [3], 40.1%; in test [4] it was 38.9% (active).
For `CC(C)(C)[C@H]1C=C(C(=O)Nc2ccccc2)O[C@@H](OCCCCO)C1`, in that order: -13.7%, -16.4%, -41.4% and -38%.
For `Cn1nnnc1N=N/C(=N/Nc1ccccc1)c1ccccc1`, in that order: 79.8% (active), 42.9% (active), 55.5% (active) and 32.8% (active).
Consider `O=[N+]([O-])c1ccc(Oc2ccc(F)cc2)c2ccncc12`, for which the inhibition was 46.8% (active) in test [1], 36% (active) in test [2], 47.6% (active) in test [3] and 35.4% (active) in test [4].
Regarding `CCOc1ccc(-n2c(C)c(C(C)=O)c3cc(OC(C)=O)ccc32)cc1`, the inhibition in test [1] is 67.3% (active); in test [2] it was 44.5% (active); in test [3] it was 65.8% (active); in test [4], 47.6% (active).
For `CCN(CC)CCNc1ccc(C)c2sc3ccc(O)cc3c(=O)c12`, in that order: 41.5%, 34.1% (active), 50% (active) and 31.8% (active).
For `COc1ccc(-n2c(C)c(C(C)=O)c3cc(OC(C)=O)ccc32)cc1`, in that order: 77.5% (active), 55% (active), 65.2% (active) and 60.4% (active).
Take `Cc1ccc(NC(=O)C2CCN(c3ncnc4sc(C)c(C)c34)CC2)cc1S(=O)(=O)N(C)C`: the inhibition in test [1] was 10.3%; in test [2], 12.1%; in test [3], 17.6%; in test [4] it was 1.39%.
For `Cc1ccc2nc(-c3ccncc3)c(NC3CCCC3)n2c1`, in that order: 38.8%, 29.2%, 27.3% and 25.7% (active).
For `CCOC(=O)N=Nc1c2ccccc2c2nc3no[nH]c3nc12`, in that order: 95.7% (active), 93.1% (active), 88.3% (active) and 92.4% (active).
Turning to `O=C1C(F)=CC(COC(c2ccccc2)(c2ccccc2)c2ccccc2)OC1n1cc(F)c(=O)[nH]c1=O` (stereo not given), the inhibition in test [1] is 66% (active); in test [2], 60.3% (active); in test [3] it was -11.1%; in test [4], 62.1% (active).
For `COc1ccc(-c2nsc3c(N4CCCCC4)ncnc23)cc1`, in that order: 32.4%, 20.4%, 1.39% and -6.65%.
For `OC1c2cc(Br)ccc2N=C2CCCN21` (stereo not given), in that order: 44.3% (active), 37.3% (active), 37% and 30.1% (active).
As to `C#CC[N+](C)(C)CCCCCCCCCC`, the inhibition in test [1] was 18.6%; in test [2] it was 23.2%; in test [3], 9.87%; in test [4] it was 16.1%.
For `Cc1ccc2occ(/C=N/NC(=O)c3ccncc3)c(=O)c2c1`, in that order: 21.2%, 15.1%, 20.3% and 14.4%.
Turning to `COc1cccc2c1C(=N)c1c(O)c3c(c(O)c1C2=O)CC(O)(C(C)=O)CC3OC1CC(N)C(O)C(C)O1` (stereo not given), the inhibition in test [1] was 41.9%; in test [2], -33.3%; in test [3] it was 26.9%; in test [4] it was -29.4%.
Turning to `Cn1c(Sc2ccc(Cl)cc2)c(C=O)c2ccccc21`, the inhibition is 52.3% (active) in test [1], 43.6% (active) in test [2], 60% (active) in test [3] and 37% (active) in test [4].
For `Nc1ccn([C@@H]2O[C@H](CO)[C@@H](O)C2O)c(=O)n1` (stereo not given in full), in that order: 33.8%, 30.9% (active), 32.5% and 19.4%.
For `Cc1ccc(S(=O)(=O)N(C)Cc2ccc(C(=O)N/N=C/c3ccc(OC(F)F)cc3OC(F)F)cc2)cc1`, in that order: 10.9%, 18.8%, -28.9% and 20%.
With `NC(=S)N/N=C1\CCSc2ccc(Cl)cc21`, the inhibition in test [1] is 39.3%; in test [2] it was 22.9%; in test [3], 6.53%; in test [4] it was 16.1%.
For `Cc1cccc[n+]1CC(=O)/C=C1\N(C)c2ccccc2C1(C)C`, in that order: 8.01%, 20.6%, -9.04% and 23.5%.
For `COc1ccc(Nc2ncnc3ccc(Br)cc23)cc1OC`, in that order: 61.3% (active), 40.6% (active), 50.7% (active) and 42.2% (active).

The record behind these values is PubChem BioAssay.
